Our source for the Potency and max response values is PubChem BioAssay (Tox21).

Test [1] in a line: qHTS RealTime-Glo MT Cell Viability Assay in HepG2 cells - 40 hour (AID 1224870). Also: nearly all actives have a fitted effect of over 50% in size. Also: potency is read from the fitted curve at half-maximal effect. In short, it runs like this:
(§1)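 HepG2 cells mixed with RealTime-Glo MT reagents (NanoLuc plus cell-permeant prosubstrate) were seeded at 600 cells/well, incubated 5 h at 37 C/5% CO2, then pinned with compounds in DMSO; nonlytic luminescence tracked viability during 40 h treatment.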
(In general: In qHTS, concentration-response curves come from the screen itself.)

A short description of test [2]: A CellTox Green Cytotoxicity Assay to monitor cytotoxicity in HEK293 cells - 40 hour (AID 1224871). Also: nearly all actives have a fitted effect of over 45% in size. In short, it runs like this: (§2)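 Nonlytic real-time cytotoxicity: HEK293 + CellTox Green reagent plated, 5 h preincubation, pintool compound addition (23 nL in DMSO), 37 C for 40 h, fluorescence measured at successive time points.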
Test [3] is described as follows: qHTS RealTime-Glo MT Cell Viability Assay in HEK293 cells - 16 hour (AID 1224872). Also: top concentration of the series differs between compounds; nearly all actives have a fitted effect of over 50% in size. In short, it runs like this:
(§3)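 Viability tracked continuously by luminescence as live cells reduce a prosubstrate for NanoLuc; HEK293 cells preincubated 5 h, compound-treated at 37 C, and read at 0, 8, 16, 24, 32 and 40 h.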

Test [4] in a line: qHTS RealTime-Glo MT Cell Viability Assay in HepG2 cells - 8 hour (AID 1224873). Also: nearly all actives have a fitted effect of over 55% in size. In short, it runs like this: as §1
Test [5] is described as follows: qHTS RealTime-Glo MT Cell Viability Assay in HEK293 cells - 40 hour (AID 1224874). Also: nearly all actives have a fitted effect of over 50% in size. Also: potency is read from the fitted curve at half-maximal effect. To be noted: RealTime-Glo luminescence; max response: stronger effect = lower value. In short, it runs like this:
(§4)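 Cells were seeded together with NanoLuc luciferase and a prosubstrate that viable cells reduce to a luciferase substrate. After a 5 h incubation at 37 C/5% CO2, compounds were added and luminescence was measured repeatedly during 40 h of treatment.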

Test [6] is described as follows: A CellTox Green Cytotoxicity Assay to monitor cytotoxicity in HEK293 cells - 24 hour (AID 1224875). Also: series mostly up to about 77 µM; nearly all actives have a fitted effect of over 45% in size. In short, it runs like this:
as §2

Test [7] is described as follows: A CellTox Green Cytotoxicity Assay to monitor cytotoxicity in HepG2 cells - 16 hour (AID 1224876). Also: nearly all actives have a fitted effect of over 45% in size. In short, it runs like this:
(§5)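 Read-out is fluorescence of a cyanine dye excluded from live cells that stains DNA of dead HepG2 cells, with signal proportional to cytotoxicity. Plates were read at 0, 8, 16, 24, 32 and 40 h after compound addition.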

The nature of test [8]: qHTS RealTime-Glo MT Cell Viability Assay in HepG2 cells - 32 hour (AID 1224877). Also: nearly all actives have a fitted effect of over 55% in size. In short, it runs like this: (§6)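 Viability was tracked continuously by NanoLuc luminescence from prosubstrate reduced by living HepG2 cells, at successive time points over 40 h of compound exposure. Cells with reagent were preincubated 5 h at 37 °C before compound addition.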
A short description of test [9]: A CellTox Green Cytotoxicity Assay to monitor cytotoxicity in HepG2 cells - 24 hour (AID 1224878). Also: nearly all actives have a fitted effect of over 45% in size. Also: potency is read from the fitted curve at half-maximal effect. In short, it runs like this: as §5
Test [10] in a line: A CellTox Green Cytotoxicity Assay to monitor cytotoxicity in HepG2 cells - 40 hour (AID 1224879). Also: nearly all actives have a fitted effect of over 40% in size. Also: potency is read from the fitted curve at half-maximal effect. In short, it runs like this: as §5
Test [11] in a line: qHTS RealTime-Glo MT Cell Viability Assay in HEK293 cells - 0 hour (AID 1224880). In short, it runs like this: as §4
Test [12] can be described thus: A CellTox Green Cytotoxicity Assay to monitor cytotoxicity in HEK293 cells - 32 hour (AID 1224881). Also: nearly all actives have a fitted effect of over 40% in size. In short, it runs like this:
as §2

Test [13] is described as follows: A CellTox Green Cytotoxicity Assay to monitor cytotoxicity in HepG2 cells - 0 hour (AID 1224882). Also: nearly all actives have a fitted effect of over 35% in size. In short, it runs like this: as §5
Test [14] in a line: A CellTox Green Cytotoxicity Assay to monitor cytotoxicity in HepG2 cells - 32 hour (AID 1224883). Also: nearly all actives have a fitted effect of over 50% in size. Also: potency is read from the fitted curve at half-maximal effect. In short, it runs like this:
as §5

Test [15] can be described thus: A CellTox Green Cytotoxicity Assay to monitor cytotoxicity in HEK293 cells - 8 hour (AID 1224884). Also: nearly all actives have a fitted effect of over 35% in size. In short, it runs like this:
as §2

The nature of test [16]: qHTS RealTime-Glo MT Cell Viability Assay in HepG2 cells - 16 hour (AID 1224885). Also: nearly all actives have a fitted effect of over 50% in size. In short, it runs like this: as §6
Test [17] in a line: qHTS RealTime-Glo MT Cell Viability Assay in HEK293 cells - 24 hour (AID 1224886). Also: nearly all actives have a fitted effect of over 50% in size. Also: potency is read from the fitted curve at half-maximal effect. In short, it runs like this: as §3
Test [18] is described as follows: qHTS RealTime-Glo MT Cell Viability Assay in HEK293 cells - 8 hour (AID 1224887). In short, it runs like this:
as §4

A short description of test [19]: A CellTox Green Cytotoxicity Assay to monitor cytotoxicity in HEK293 cells - 16 hour (AID 1224888). Also: nearly all actives have a fitted effect of over 35% in size. In short, it runs like this:
as §2

Test [20] in a line: qHTS RealTime-Glo MT Cell Viability Assay in HepG2 cells - 0 hour (AID 1224889). Also: nearly all actives have a fitted effect of over 50% in size. In short, it runs like this: as §6

Structures are written as SMILES. Several values for one entry are separate records, joined by “and”; a condition that tells them apart may be missing. Equal values may be shown once. Records with an inconclusive call do not appear. More than one record can exist for a structure, and the calls need not agree. Activity calls are given as the source filed them. Calls follow the shape of the dose curve; as a rule, active = well fitted curve in the direction sought with a large enough effect in the repeat runs; inconclusive = weak or mixed curves; inactive = no such curve, though single readings can be large; an effect the other way counts as inactive or inconclusive.
% is scaled to controls: 0 for no effect and ±100 for the full control effect.

On to `COC(=O)C(Cl)C(=O)OC`, for which the Potency result in test [1], in test [2], in test [3], in [4], in test [6] and in test [7] was “inactive” each time. The Potency result in test [8], in test [9], in test [10], in [11], in [12] and in test [13] was “inactive” throughout. The Potency result in [14], in [15], in [16], in test [17], in [18] and in [19] was “inactive” in each case. Further, in test [20], the Potency entry was “inactive”. Besides, in test [5], the max response was -20.1% (inactive).
Regarding `CCO[C@H]1O[C@@H]2OC3(C)CC[C@H]4[C@H](C)CC[C@@H]([C@H]1C)[C@@]24OO3`, the Potency entry in test [1], in test [2], in test [3], in test [4], in test [6] and in [7] was “inactive” in each case. The Potency result in test [8], in test [9], in test [10], in [11], in [12] and in test [13] was “inactive” in each case. For the same compound, the Potency result in test [14], in [15], in test [16], in [17], in [18] and in [19] was “inactive” each time. Further, the Potency entry in test [20] was “inactive”. For the same compound, the max response in [5] is -21.5% (inactive).
With `COP(=S)(OC)Oc1cc(Cl)c(I)cc1Cl`, the Potency result in test [1], in test [2], in [3], in [4], in test [6] and in test [7] was “inactive” throughout. In addition, the Potency result in test [8], in [9], in test [10], in [11], in test [12] and in [13] was “inactive” throughout. Moreover, the Potency entry in test [14], in test [15], in [16], in test [17], in test [18] and in test [19] was “inactive” throughout. In addition, the Potency result in test [20] was “inactive”. The max response in test [5] was -19.9% (inactive).
For `CCN(C)N=O`, the Potency result in test [1], in test [2], in [3], in [4], in [6] and in test [7] was “inactive” in each case. Further, the Potency entry in test [8], in [9], in test [10], in [11], in test [12] and in test [13] was “inactive” throughout. Further, the Potency result in test [14], in [15], in [16], in test [17], in [18] and in test [19] was “inactive” each time. Further, the Potency entry in test [20] is “inactive”. In test [5], the max response is 2.13% (inactive).
Take `CN(N=O)c1ccc([N+](=O)[O-])cc1`: the Potency result in test [1], in test [2], in [3], in test [4], in [6] and in test [7] was “inactive” throughout. Besides, the Potency result in test [8], in [11], in test [12], in [13], in [15] and in test [16] was “inactive” throughout. The Potency result in test [17], in test [18] and in test [19] was “inactive” in each case. In addition, the max response in test [5] is -1.54% (inactive). The Potency in test [9], in test [10] and in [14] was 43.6 µM (active) throughout.
`O=NN1CCCCCC1`: the Potency entry in test [1], in [2], in test [3], in [4], in test [6] and in test [7] was “inactive” throughout. Moreover, the Potency entry in [8], in [9], in test [10], in test [11], in [12] and in test [13] was “inactive” in each case. The Potency result in [14], in [15], in test [16], in test [17], in test [18] and in [19] was “inactive” each time. Also, the Potency result in test [20] was “inactive”. Besides, the max response in [5] was 0.127% (inactive).
`CCn1cc[n+](C)c1`: the Potency entry is “inactive and 44 µM (active)” in test [1]; 1.56 µM (active) in [5]; “inactive and 55.5 µM (active)” in test [10]; “inactive and 1.75 µM (active)” in [17]. Also, the Potency entry in test [2], in test [3], in [4], in [6], in test [7] and in [8] was “inactive” in each case. Further, the Potency entry in [9], in test [11], in test [12], in test [13], in test [14] and in test [15] was “inactive” in each case. Moreover, the Potency result in [18], in test [19] and in [20] was “inactive” throughout. In addition, in test [5], the max response was 0.829% (inactive) [middle of 11 runs].
In the case of `CC(Cl)C(C)Cl` (configuration not stated), the Potency result in [1], in test [2], in test [3], in [4], in test [6] and in [7] was “inactive” throughout. In addition, the Potency result in test [8], in [9], in test [10], in [11], in test [12] and in [13] was “inactive” in each case. Further, the Potency result in test [14], in test [15], in test [16], in [17], in test [18] and in test [19] was “inactive” each time. For the same compound, the Potency entry in test [20] was “inactive”. In addition, in test [5], the max response is 1.04% (inactive).
As for `CC(Cl)Cl`, the Potency entry in test [1], in test [2], in test [3], in test [4], in [6] and in [7] was “inactive” throughout. The Potency entry in test [8], in [9], in test [10], in test [11], in [12] and in [13] was “inactive” throughout. Also, the Potency result in test [14], in test [15], in test [16], in test [17], in test [18] and in test [19] was “inactive” each time. Further, the Potency result in test [20] is “inactive”. For the same compound, the max response in test [5] is 3.34% (inactive).
With `N#C/C(N)=C(/N)C#N`, the Potency result in test [1], in [2], in test [3], in [4], in test [6] and in test [7] was “inactive” throughout. In addition, the Potency entry in test [8], in [9], in test [10], in test [11], in test [12] and in [13] was “inactive” throughout. In addition, the Potency entry in [14], in [15], in test [16], in [17], in [18] and in test [19] was “inactive” throughout. Moreover, the max response in test [5] is 0.894% (inactive).
As for `C=CC(=O)OC`, the Potency entry in [1], in test [2], in test [3], in [4], in test [6] and in test [7] was “inactive” each time. Also, the Potency result in test [8], in [9], in test [10], in test [11], in test [12] and in [13] was “inactive” each time. For the same compound, the Potency entry in [14], in test [15], in [16], in test [17], in test [18] and in [19] was “inactive” in each case. For the same compound, the max response in test [5] was 0.596% (inactive).
Take `Clc1cccc(SC2CCNCC2)n1`: the Potency entry in [1], in test [2], in test [3], in test [4], in [6] and in [7] was “inactive” throughout. In addition, the Potency entry in [8], in [9], in test [10], in test [11], in test [12] and in [13] was “inactive” each time. Besides, the Potency entry in [14], in test [15], in test [16], in test [17], in test [18] and in [19] was “inactive” throughout. In addition, in test [20], the Potency entry was “inactive”. Also, the max response in test [5] is 1.39% (inactive).
